Screens deposited in PubChem BioAssay by National Center for Advancing Translational Sciences (NCATS).
Rab9 promoter act: Rab9 promoter activation. Huh7 Rab9 promoter-luciferase reporter, luminescence, 24 h. Potency, µM (highest dose often 9.22 µM), without a hit: top-dose activation, negative = inhibition, most hits filed as activators. actives 2.8% (n = 320,000); further: % of control where 0% means no effect; nearly all actives have a fitted effect of over 60% in size
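Cells were plated at 1500 per well in reduced-serum medium with 10% FBS and left 2 h. Compound in DMSO was then added for 24 h at 37 °C. Reporter signal was read by luminescence after 10 min with luciferase detection reagent.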
NPC1 promoter act: NPC1 promoter activation; Huh7 NPC1 promoter luciferase reporter, 24 h; Potency, µM (titrated, usually from 9.22 µM), for the others: top-dose activation, most hits filed as activators; actives 2.4% (n = 320,000); AID 485313; further: % of control where 0% means no effect; nearly all actives have a fitted effect of over 60% in size
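Quantitative HTS used a cell-based reporter: Huh7 cells stably bearing the NPC1 promoter upstream of luciferase were treated with compounds for 24 h, and promoter activation was read as luminescence.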
FLuc counter: firefly luciferase modulation, counter-screen for miR-21 project; purified FLuc, Km substrates, luminescence inhibition; P08659; actives 6.9% (n = 360,000); Potency, µM (highest dose often 57.5 µM), inactives show top-dose activity change, negative = inhibition, actives largely listed as inhibitors;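 further: plate controls were vehicle for no effect and reference inhibitor for full effect; nearly all actives have a fitted effect of over 55% in size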
Target sequence (P08659 whole entry, looked up): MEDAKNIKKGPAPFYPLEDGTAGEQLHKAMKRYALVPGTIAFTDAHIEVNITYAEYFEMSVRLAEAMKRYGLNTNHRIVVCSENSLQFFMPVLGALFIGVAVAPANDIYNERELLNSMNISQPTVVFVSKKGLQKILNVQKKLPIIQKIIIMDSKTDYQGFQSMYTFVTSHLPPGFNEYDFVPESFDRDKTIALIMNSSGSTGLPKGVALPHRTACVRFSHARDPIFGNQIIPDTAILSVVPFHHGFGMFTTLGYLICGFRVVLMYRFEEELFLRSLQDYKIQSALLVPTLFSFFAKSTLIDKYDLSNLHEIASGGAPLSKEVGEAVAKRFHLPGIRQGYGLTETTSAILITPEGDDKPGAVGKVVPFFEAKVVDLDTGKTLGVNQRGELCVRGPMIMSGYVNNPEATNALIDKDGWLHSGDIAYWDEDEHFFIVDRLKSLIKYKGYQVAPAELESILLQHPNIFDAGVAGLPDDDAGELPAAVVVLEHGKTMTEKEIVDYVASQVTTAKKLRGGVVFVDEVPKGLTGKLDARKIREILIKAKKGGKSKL
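Biochemical qHTS of compounds, final roughly 60 µM downward over six points, against 10 nM purified firefly luciferase using Km concentrations of substrates (10 uM D-luciferin, 10 uM ATP) in Tris acetate pH 7.5 buffer; luminescence output.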
SMN2 splice enh: SMN2 splice variant enhancement; HEK293 SMN2-luciferase splicing reporter, luminescence, 30-36 h; Potency, µM (series often up to 46.1 µM), without a hit: top-dose activity change, positive = activation, hits mostly activators; actives 2.8% (n = 210,000); AID 1458; further: % of control where 0% means no effect; nearly all actives have a fitted effect of over 55% in size
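qHTS luciferase splicing reporter: luminescence rises when SMN2 exon 7 is included in transfected HEK293 cells. Compound exposure lasted 30-36 h at 37C, with 4.5 mM final sodium butyrate as control, followed by a ONE-Glo read.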
KinaseGlo FLuc: blocks Kinase-Glo luciferase, a counter-screen artifact; Q27757; Kinase-Glo luciferase, ATP luminescence, 8 min; Potency, µM (doses to about 38.3 µM), without a hit: top-dose activity change, negative = inhibition, usual class: inhibitors; actives 0.28% (n = 200,000); AID 1379; further: on the % scale 0 is the no-effect control and ±100 the full control effect; nearly all actives have a fitted effect of over 60% in size
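Compound is pinned into ATP-containing buffer (10 uM ATP, imidazole pH 7.2, 7 mM MgCl2). Kinase-Glo luciferase reagent is then added. Light output is recorded following an 8-min room-temperature incubation.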
ELG1 genotoxic: inducers of genotoxicity in HEK293T ELG1-luciferase cells | HEK293T ELG1-luciferase reporter, luminescence, 16 h | Potency, µM (series often up to 46 µM), for inactives: at the highest dose activity change, positive = activation, actives largely listed as activators | actives 1.3% (n = 330,000); further: % of control where 0% means no effect; nearly all actives have a fitted effect of over 60% in size
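Genotoxicity was scored as increased ELG1-luciferase reporter signal, measured by ONE-Glo luminescence (30 min, room temperature). Compound or vehicle exposure of the HEK293T reporter cells lasted 16 hr at 37°C.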
Starred values were filed as active, the others as inactive; ? = inconclusive; . = no result given; [ ] = another dose, or the depositor's remark. Rows were chosen to be rich in hits. Some 7.5% of all compounds tested hit in one or more screens of this group. The call rests on the fitted dose curve; in most records, active means well fitted curve in the direction sought with a large enough effect; inconclusive means small, poorly fitted or top-dose-only effect, or another doubt; inactive means no such curve, though single readings can be large; an effect the other way counts as inactive or inconclusive. Potency means the concentration at half of the fitted maximal effect.

SMILES	Rab9 promoter act	NPC1 promoter act	FLuc counter	SMN2 splice enh	KinaseGlo FLuc	ELG1 genotoxic
Nc1ccc2oc3ncccc3c(=O)c2c1	12%	10%	-18%	25%	-3%	?
Cc1cc(C)n(C(=O)c2cc3c(s2)CCCC3)n1	8%	18%	24µM*	8%	-10%	2%
COc1cc(N)c(Cl)cc1C(=O)OCC(=O)N1c2ccccc2NC(=O)C1(C)C	.	.	.	.	.	0%
COc1ccc(/C=N/Nc2nccnc2Cl)cc1	0.45µM*	1.3µM*	2.7µM*	14µM*	7.1µM*	1.5µM*
CC(C)(C)c1ccc(/C=N/NC(=O)C2CCCC2)cc1	?	?	19µM*	.	.	?
Cc1ccc(C(=O)NCc2ccc3c(c2)CCO3)cc1C	?	27%	?	.	.	16%
N#Cc1c(-n2cccc2/C=N/O)sc2c1CCCC2	-9%	0%	6%	-22%	-2%	-2%
COc1cc(NC(=O)CCc2c(C)nc3c(-c4ccc(F)cc4)c(C)nn3c2C)cc(OC)c1OC	.	.	0%	-13%	.	.
COc1ccccc1-n1c(SCc2cc(=O)oc3cc(O)ccc23)nc2ccccc2c1=O	-3%	2%	?	23%	0%	0%
CC1CCc2c(C(=O)NCc3ccccn3)csc2C1 (stereo not given)	22%	?	21µM*	?	-1%	?
CCOc1ccccc1Nc1nc2ccccc2nc1NS(=O)(=O)c1ccc(Cl)cc1	.	.	-9%	-7%	.	.
Cc1ccc(O)c(NC(=O)c2noc3c2CCCC3)c1	.	.	8.5µM*	11µM*	.	.
O=C(Nc1ccccc1O)c1c(O)c2c([nH]c1=O)CCCC2	3.5µM*	?	7.6µM*	18µM*	-3%	?
Cc1nc(C)c(-c2csc(NCc3ccco3)n2)s1	?	29%	15µM*	?	-3%	13µM*
O=C(Nc1ccc(Cl)cc1)C(Cl)C(=O)c1ccccc1 (stereo not given)	17%	2%	15µM*	.	.	?
COc1ccc(CC(=O)N/N=C(\C)c2cccnc2)cc1	3%	-1%	2%	.	.	4%
O=S(=O)(N/N=C\C=C\c1ccccc1)c1ccc(Br)cc1	0%	-3%	0%	13%	-1%	0%
C=CCn1c(/N=C/c2ccc3c(c2)OCO3)nc2ccccc21	-2%	0%	6.7µM*	10%	-24%	1%
CC(=O)Nc1sc(NC(=O)c2ccc(C)cc2)nc1-c1cccs1	-7%	-3%	-14%	11µM*	2%	7%
Cc1cc(C(=O)CSc2nc3ccccc3n2CCC#N)c(C)n1Cc1cccs1	?	25%	?	?	2%	8.2µM*
COc1ccc(-c2nnc(SC(C)C(=O)Nc3ccc4c(c3)OCCO4)o2)cc1 (stereo not given)	?	18%	?	18µM*	2%	5.8µM*
Cc1cc(C)c2c(N)c(C(=O)Nc3ccc([N+](=O)[O-])cc3)sc2n1	0.79µM*	0.5µM*	-3%	.	.	?
O=C(c1ccco1)N1CCN(c2ccc(N3CCCCC3)nn2)CC1	3.2µM*	?	24µM*	.	.	?
C/C(=N\NC(=O)OC(C)(C)C)c1ccc(-n2ccnc2)cc1	1%	-1%	-3%	4%	1%	0%
Cc1nc(CSc2ccc(Cl)cc2)cc(NCc2ccccc2)n1	10%	0%	-30%	6%	-3%	0%
SMILES	Rab9 promoter act	NPC1 promoter act	FLuc counter	SMN2 splice enh	KinaseGlo FLuc	ELG1 genotoxic
O=C1c2cccc3cccc(c23)C(=O)N1CC1CCN(CC(O)COc2ccc3ccccc3c2)CC1 (stereo not given)	0%	?	12µM*	10%	-2%	8%
CSc1ncnc2c1cnn2-c1ccc(C)cc1C	?	22%	?	-22%	2%	12%
CCc1cccc(NC(=O)CC(c2ccc(OC)cc2)N2Cc3ccccc3C2=O)c1 (stereo not given)	.	.	-16%	.	.	.
c1ccc(-c2ccc(-c3ccccn3)s2)nc1	4µM*	?	1.5µM*	.	.	?
COC(=O)c1ccc(COc2ccccc2/C=N/Nc2cccc(C(=O)O)c2)cc1	?	?	?	.	-2%	?
Cc1c(C)c2ccc(OCC(=O)Nc3ccccn3)cc2oc1=O	3.5µM*	0.89µM*	0.34µM*	.	.	0.46µM*
CC(C)c1ccc(NC(=O)COc2ccc(F)cc2C(=O)c2cnn(-c3ccccc3)c2)cc1	?	0%	9.5µM*	?	-7%	16%
COc1ccc2nc(N3CCCC(C(=O)NCCCN4CCN(C)CC4)C3)sc2c1 (stereo not given)	16%	0%	17µM*	-2%	-7%	14%
COc1cccc(CNC(=O)CCc2c(C)c3cc4c(C)coc4cc3oc2=O)c1	.	.	-2%	11%	.	.
CC(c1ccncn1)N(C)C(=O)c1ccc2oc(Cc3ccccc3)nc2c1 (stereo not given)	12%	14%	-17%	.	.	?
O=C(Nc1cccc(Cl)c1)c1ccc2c(c1)OCCO2	1.8µM*	1.3µM*	1.1µM*	.	.	2.1µM*
Cc1nnc(SCC(=O)Nc2sc3c(c2C#N)CCCCC3)n1N	19%	26%	21µM*	17%	-5%	?
O=C(Cc1ccc(Cl)cc1)NCC(c1cccs1)S(=O)(=O)c1ccccc1 (stereo not given)	.	.	-10%	.	.	.
O=C(COc1ccc(Cl)cc1Cl)NC(=O)N1CCOCC1	-5%	-5%	21µM*	20%	-1%	5%
O=C(CC(C(=O)NCc1ccccc1)c1nc2ccccc2c(=O)[nH]1)NCc1ccccc1 (stereo not given)	1%	-4%	1%	.	.	0%
CCC(=O)N1c2ccc(S(=O)(=O)NCc3ccc(F)cc3)cc2CC1C (stereo not given)	.	.	5%	-50%	.	.
Cc1cc(C(=O)Nc2ccc3c(c2)OCCO3)c2ccccc2n1	2%	1%	-3%	-18%	9%	8%
CC(=O)Oc1ccc(C(=O)Nc2ccc3c(c2)OCCO3)cc1	1.6µM*	1µM*	11µM*	.	.	?
Cc1cc2[nH]c(=O)cc(-c3ccccc3)n2n1	?	?	9.5µM*	.	.	?
CC(=O)Nc1cccc(N)c1	-1%	2%	-1%	-8%	.	0%
COc1cccc(C(=O)Nc2ccc(Cl)c(C(F)(F)F)c2)c1	?	2%	21µM*	-5%	4%	1%
Cc1ccc(Nc2nnc(SCC(=O)NCC3CCCO3)s2)cc1 (stereo not given)	.	.	.	.	.	3%
CCOC(=O)COc1ncn(-c2ccccc2)n1	1%	0%	-15%	-9%	-2%	-1%
Cc1cc(C)c2nc(-c3ccccn3)cc(C(=O)NCc3cc(C)n(C)n3)c2c1	-4%	-1%	-7%	13%	-2%	?
O=c1[nH]c2cc3ccccc3cc2nc1C(F)(F)F	3%	0%	-20%	-2%	1%	-3%
